From PubChem BioAssay (NCATS)
Results filed as inconclusive are left out. Entries that show only a call come without a potency. Calls of active or inactive are those of the source. Unless noted, calls come from the whole dose curve; as a rule, active = well fitted curve in the direction sought with a large enough effect; inconclusive = small, poorly fitted or top-dose-only effect, or another doubt; inactive = no such curve, though single readings can be large; an effect the other way counts as inactive or inconclusive.

Target: Guanine nucleotide-binding protein G(i) subunit alpha-1 (Homo sapiens) (UniProt P63096)
Sequence (P63096 whole entry, looked up): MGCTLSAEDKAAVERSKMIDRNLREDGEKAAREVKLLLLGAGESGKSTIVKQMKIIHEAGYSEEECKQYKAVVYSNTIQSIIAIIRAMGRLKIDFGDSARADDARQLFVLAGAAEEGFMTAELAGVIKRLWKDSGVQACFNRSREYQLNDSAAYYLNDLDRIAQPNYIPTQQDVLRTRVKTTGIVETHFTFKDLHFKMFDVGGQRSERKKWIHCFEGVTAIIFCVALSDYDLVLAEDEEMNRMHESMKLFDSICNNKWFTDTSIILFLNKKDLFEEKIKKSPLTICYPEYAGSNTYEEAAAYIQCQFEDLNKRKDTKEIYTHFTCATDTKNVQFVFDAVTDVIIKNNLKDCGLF
Test: qHTS Assay for Inhibitors of RGS12 GoLoco Motif Activity (Green Fluorophore) (AID 879);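 note: negative values mean loss of peptide binding seen as reduced polarization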
Conditions: Galphai1/FITC-RGS12 GoLoco peptide, fluorescence polarization; series mostly up to 57.1 µM
Procedure, shortened: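 Fluorescence polarization assay: 50 nM Gαi1 with 10 nM FITC-labeled RGS12 GoLoco peptide in 10 mM Tris pH 7.5, 150 mM NaCl, 0.1 mM GDP, 0.05% NP40, 10 min at room temperature with compound.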

Row | Structure (SMILES) | outcome
1 | N=c1ccn2c(n1)O[C@@H]1[C@@H](O)[C@H](CO)O[C@H]12 | inactive
2 | CN1[C@@H]2CC[C@H]1CC(OC(=O)[C@@H](CO)c1ccccc1)C2 (stereo partly drawn) | inactive
3 | O=C(O)CCCC[C@H]1CCSS1 | inactive

Target: Cytochrome P450 2C9 (Homo sapiens) (UniProt P11712)
Sequence (P11712 whole entry, looked up): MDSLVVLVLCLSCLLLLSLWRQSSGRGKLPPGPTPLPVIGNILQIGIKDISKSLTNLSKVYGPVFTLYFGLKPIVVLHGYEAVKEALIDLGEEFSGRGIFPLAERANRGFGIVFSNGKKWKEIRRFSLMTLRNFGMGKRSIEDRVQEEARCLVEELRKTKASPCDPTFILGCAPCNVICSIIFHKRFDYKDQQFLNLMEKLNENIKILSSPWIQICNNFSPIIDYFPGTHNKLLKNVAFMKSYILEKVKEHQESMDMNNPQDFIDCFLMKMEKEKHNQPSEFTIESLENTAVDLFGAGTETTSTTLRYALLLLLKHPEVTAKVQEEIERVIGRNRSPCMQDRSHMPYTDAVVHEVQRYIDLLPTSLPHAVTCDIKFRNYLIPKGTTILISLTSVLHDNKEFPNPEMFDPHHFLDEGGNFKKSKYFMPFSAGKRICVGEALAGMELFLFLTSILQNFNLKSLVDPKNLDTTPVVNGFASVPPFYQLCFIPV
Test: qHTS Assay for Inhibitors and Substrates of Cytochrome P450 2C9 (AID 883); note: nearly all actives have a fitted effect of over 60% in size; note: potency is the fitted concentration of half-maximal effect
Conditions: recombinant CYP2C9, luciferin-H luminescence, 60 min; series mostly up to 11.4 µM
Procedure, shortened: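 Signal: luciferase luminescence reporting luciferin produced by CYP2C9. Conditions: 10nM enzyme, Luciferin-H 100uM at KM, 25mM KPO4, 37C, 60 min NADPH-driven reaction. Reference: 57uM sulphaphenazole as 100% inhibition.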

Row | Structure (SMILES) | Potency
4 | N=c1ccn2c(n1)O[C@@H]1[C@@H](O)[C@H](CO)O[C@H]12 | inactive
5 | Cc1cc(O)c(C(C)C)cc1C1(c2cc(C(C)C)c(O)cc2C)OC(=O)c2ccccc21 | 316 nM (active)
6 | N[C@H](COP(=O)(O)O)C(=O)O | inactive
7 | O=C(O)CCCC[C@H]1CCSS1 | inactive

Target: Cytochrome P450 3A4 (Homo sapiens) (UniProt P08684)
Sequence (P08684 whole entry, looked up): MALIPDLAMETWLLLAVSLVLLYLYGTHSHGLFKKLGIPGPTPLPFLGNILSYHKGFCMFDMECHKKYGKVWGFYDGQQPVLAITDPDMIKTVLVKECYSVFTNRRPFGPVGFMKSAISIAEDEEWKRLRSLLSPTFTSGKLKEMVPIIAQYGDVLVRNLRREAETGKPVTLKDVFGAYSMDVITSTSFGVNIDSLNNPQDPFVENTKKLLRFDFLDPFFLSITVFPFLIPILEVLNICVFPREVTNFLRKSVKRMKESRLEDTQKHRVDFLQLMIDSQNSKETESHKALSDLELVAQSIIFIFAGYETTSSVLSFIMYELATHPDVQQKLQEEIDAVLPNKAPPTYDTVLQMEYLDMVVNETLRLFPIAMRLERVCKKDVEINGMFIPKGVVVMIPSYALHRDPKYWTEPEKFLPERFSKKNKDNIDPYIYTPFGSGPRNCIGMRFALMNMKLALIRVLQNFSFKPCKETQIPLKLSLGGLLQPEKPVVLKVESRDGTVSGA
Test: qHTS Assay for Activators of Cytochrome P450 3A4 (AID 885); note: nearly all actives have a fitted effect of over 65% in size
Conditions: recombinant CYP3A4, Luciferin-PPXE luminescence, 60 min; series mostly up to 11.4 µM
Procedure, shortened: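 Quantitative HTS format: compounds preincubated with 20nM human CYP3A4 and Luciferin-PPXE substrate at KM, reaction started by NADPH regeneration, stopped after 60 min, luciferase luminescence read 20 min later.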

Row | Structure (SMILES) | Potency
8 | Cc1nnc(SCC2=C(C(=O)O)N3C(=O)[C@@H](NC(=O)Cn4cnnn4)[C@@H]3SC2)s1 | inactive
9 | CN(C)c1ccc(-c2nc(N3CCNCC3)c3ccccc3n2)cc1 | inactive
10 | Oc1ccc([C@@H]2CNCCc3c2cc(O)c(O)c3Cl)cc1 | inactive

Tested on: not listed separately
Test: qHTS Assay for Identification of Small Molecule Agonists for Thrombopoietin (TPO) Signaling Pathway (AID 917)
Conditions: TPO signaling pathway reporter cells, agonist qHTS, stimulated with TPO at its EC50; series mostly up to 38.5 µM
Procedure, shortened: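 We measured Glycoprotein IIb promoter–luciferase output in IL-3-starved Ba/F3 murine cells expressing the human TPO receptor after 24 hrs at 37 C with compounds and 26 pM TPO.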

Row | Structure (SMILES) | outcome
11 | Cc1nnc(SCC2=C(C(=O)O)N3C(=O)[C@@H](NC(=O)Cn4cnnn4)[C@@H]3SC2)s1 | inactive
12 | CN1[C@@H]2CC[C@H]1CC(OC(=O)[C@@H](CO)c1ccccc1)C2 (stereo partly drawn) | inactive
13 | O=C(O)CCCC[C@H]1CCSS1 | inactive

Target: Pyruvate kinase PKM (Homo sapiens) (UniProt P14618)
Sequence (P14618 whole entry, looked up): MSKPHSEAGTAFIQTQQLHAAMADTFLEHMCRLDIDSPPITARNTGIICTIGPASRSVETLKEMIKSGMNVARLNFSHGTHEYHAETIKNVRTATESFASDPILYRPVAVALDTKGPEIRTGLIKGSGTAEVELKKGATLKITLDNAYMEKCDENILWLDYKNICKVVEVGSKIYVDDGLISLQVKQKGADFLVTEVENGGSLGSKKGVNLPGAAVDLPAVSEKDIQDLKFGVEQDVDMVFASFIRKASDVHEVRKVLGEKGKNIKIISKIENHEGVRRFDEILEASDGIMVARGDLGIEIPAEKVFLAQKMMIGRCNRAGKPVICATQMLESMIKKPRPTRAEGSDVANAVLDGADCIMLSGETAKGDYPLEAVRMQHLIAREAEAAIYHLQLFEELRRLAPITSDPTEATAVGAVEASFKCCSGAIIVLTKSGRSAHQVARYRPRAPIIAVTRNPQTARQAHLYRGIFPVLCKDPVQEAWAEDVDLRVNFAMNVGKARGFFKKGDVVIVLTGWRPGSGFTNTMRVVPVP
Test: qHTS Assay for Activators of Human Muscle Pyruvate Kinase (AID 954; active = well fitted curve in the direction sought with a large enough effect, not every such curve was filed as active)
Conditions: purified human muscle pyruvate kinase, luciferase-coupled luminescence, 1 h; series mostly up to 57.5 µM
Procedure, shortened: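 Enzyme was run at intermediate activity so both inhibitors and activators could be detected. ATP formed from ADP and PEP by 0.1 nM human PKM2 during a 1 h room-temperature incubation was quantified by coupled luciferase luminescence.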

Row | Structure (SMILES) | outcome
14 | N=c1ccn2c(n1)O[C@@H]1[C@@H](O)[C@H](CO)O[C@H]12 | inactive
15 | Cc1nnc(SCC2=C(C(=O)O)N3C(=O)[C@@H](NC(=O)Cn4cnnn4)[C@@H]3SC2)s1 | inactive
16 | CN1[C@@H]2CC[C@H]1CC(OC(=O)[C@@H](CO)c1ccccc1)C2 (stereo partly drawn) | inactive
17 | O=C(O)CCCC[C@H]1CCSS1 | inactive
18 | Oc1ccc([C@@H]2CNCCc3c2cc(O)c(O)c3Cl)cc1 | inactive

Target: Alpha-galactosidase A (Homo sapiens) (UniProt P06280)
Sequence (P06280 whole entry, looked up): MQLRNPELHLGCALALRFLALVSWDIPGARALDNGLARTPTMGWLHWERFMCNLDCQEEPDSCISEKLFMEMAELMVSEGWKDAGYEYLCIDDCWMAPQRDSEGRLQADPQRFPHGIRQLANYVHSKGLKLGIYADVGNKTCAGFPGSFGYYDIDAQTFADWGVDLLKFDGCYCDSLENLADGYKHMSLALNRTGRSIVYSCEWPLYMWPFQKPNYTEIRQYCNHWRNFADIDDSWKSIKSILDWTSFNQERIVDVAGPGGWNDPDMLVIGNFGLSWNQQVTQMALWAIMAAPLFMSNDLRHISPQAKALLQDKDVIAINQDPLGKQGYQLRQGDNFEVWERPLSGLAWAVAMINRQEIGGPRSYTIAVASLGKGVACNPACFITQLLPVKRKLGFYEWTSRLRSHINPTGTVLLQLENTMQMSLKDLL
Test: Counterscreen for Glucocerebrosidase Inhibitors: qHTS Assay for Human alpha-Galactosidase at pH 4.5 (AID 992)
Conditions: purified enzyme, fluorogenic substrate; series mostly up to 76.9 µM
Procedure, shortened: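 Read-out is 4-methylumbelliferone fluorescence (365 nm excitation, 440 nm emission) after a pH 10 NaOH/glycine stop. Reactions held 2 nM enzyme and 80 uM substrate at pH 4.5 for 20 min at room temperature.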

Row | Structure (SMILES) | outcome
19 | N=c1ccn2c(n1)O[C@@H]1[C@@H](O)[C@H](CO)O[C@H]12 | inactive
20 | Cc1nnc(SCC2=C(C(=O)O)N3C(=O)[C@@H](NC(=O)Cn4cnnn4)[C@@H]3SC2)s1 | inactive
21 | CN1[C@@H]2CC[C@H]1CC(OC(=O)[C@@H](CO)c1ccccc1)C2 (stereo partly drawn) | inactive
22 | O=C(O)CCCC[C@H]1CCSS1 | inactive
23 | Oc1ccc([C@@H]2CNCCc3c2cc(O)c(O)c3Cl)cc1 | inactive

Target: alpha-glucosidase (Oryza sativa, rice) (UniProt Q653V4)
Test: Counterscreen for Glucocerebrosidase Inhibitors: qHTS Assay for Rice alpha-Glucosidase at pH 5.0 (AID 997)
Conditions: rice alpha-glucosidase enzyme activity; series mostly up to 76.9 µM
Procedure, shortened: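 Rice alpha-glucosidase (4 nM final) with 400 uM 4-methylumbelliferyl-alpha-D-glucopyranoside in citrate buffer pH 5.0, 20 min at room temperature, stopped at pH 10; fluorescence 365/440 nm, compounds 0.7 nM–77 uM, AC50 from Hill fits.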

Row | Structure (SMILES) | Potency
24 | N=c1ccn2c(n1)O[C@@H]1[C@@H](O)[C@H](CO)O[C@H]12 | inactive
25 | Cc1nnc(SCC2=C(C(=O)O)N3C(=O)[C@@H](NC(=O)Cn4cnnn4)[C@@H]3SC2)s1 | inactive
26 | CN1[C@@H]2CC[C@H]1CC(OC(=O)[C@@H](CO)c1ccccc1)C2 (stereo partly drawn) | inactive
27 | O=C(O)CCCC[C@H]1CCSS1 | inactive
28 | Oc1ccc([C@@H]2CNCCc3c2cc(O)c(O)c3Cl)cc1 | inactive
